The source of these data is PubChem BioAssay.

Calls of active or inactive are those of the source. The rule behind the calls is not given here.

As a reminder, the inhibition is the percentage by which the read-out fell short of the control.

Chain of Pantothenate synthetase (Mycobacterium tuberculosis (strain ATCC 25618 / H37Rv)) (P9WIL5 whole entry, looked up): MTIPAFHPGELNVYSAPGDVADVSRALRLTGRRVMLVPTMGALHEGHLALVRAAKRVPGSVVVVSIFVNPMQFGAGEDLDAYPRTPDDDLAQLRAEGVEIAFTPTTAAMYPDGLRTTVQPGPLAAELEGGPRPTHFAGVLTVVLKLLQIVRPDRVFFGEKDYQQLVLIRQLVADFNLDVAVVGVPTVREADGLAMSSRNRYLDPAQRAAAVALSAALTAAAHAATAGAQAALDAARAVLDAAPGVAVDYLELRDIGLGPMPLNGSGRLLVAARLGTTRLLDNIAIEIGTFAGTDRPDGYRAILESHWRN

The assay concerns the target Pantothenate synthetase (Mycobacterium tuberculosis (strain ATCC 25618 / H37Rv)) (UniProt P9WIL5). Kind of assay: Recombinant Mtb pantothenate synthetase (PanC) inhibitors, coupled enzyme, confirmatory (AID 375).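 Note: 0% = full reaction with vehicle and 100% = no enzyme background.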 The note with it: coupled enzyme assay; at 10 µM, hits give high values.
Regarding `O=C1OC(c2ccc(O)cc2)(c2ccc(O)cc2)c2ccccc21`, the inhibition is 4% (inactive). The same measure for `CC1CCCCC1NC(=O)c1nn(C)c(=O)c2ccccc12` (stereo not given): 0% (inactive); for `C=CCN1C(=O)CS/C1=N/c1nccs1`: 0% (inactive). For the compound `CCC(=O)N1CCc2cc(Br)cc(S(=O)(=O)N3CCCCCC3)c21`, the inhibition is 0% (inactive).

For `S=c1[nH]nc(Cc2ccccc2)n1-c1ccccc1`, the inhibition is 1% (inactive). The same measure for `CN1CC=C2C(C#N)=C(N)C(C#N)(C#N)C(c3cccc(Cl)c3Cl)C2C1` (stereo not given): 0% (inactive). As for `CC(=O)c1ccc(OCC(O)CN2CCN(CCO)CC2)cc1` (stereo not given), the inhibition is 4% (inactive). The result for `CC1(C)OC(=O)C(=CNc2ccccc2F)C(=O)O1` reads 0% (inactive); that for `CN(C)S(=O)(=O)c1ccc(S(=O)(=O)N(Cc2ccco2)Cc2ccccc2Cl)cc1`, 3% (inactive). For `O=C(COC(=O)C1CC(=O)N(c2ccccc2)C1)c1ccccc1` (stereo not given), the inhibition was 0% (inactive). The same measure for `OC(CN1CCN(c2ccccc2)CC1)c1ccc2c(c1)CCN2` (stereo not given): 0% (inactive). The same measure for `CCn1c(SCC(=O)Nc2nc(C)cs2)nnc1-c1ccco1`: 0% (inactive).

Take `O=S(=O)(c1cccc2c(S(=O)(=O)N3CCCC3)cccc12)N1CCCC1`: the inhibition was 0% (inactive). The result for `Nc1nnc(-c2cccc(Cl)c2Cl)c(N)n1` reads 2% (inactive); that for `CCOC(=O)CSc1nc2sc(C)c(C)c2c(=O)[nH]1`, 0% (inactive). The result for `COc1ccc(Cn2nnnc2C(c2cc3cc(C)cc(C)c3[nH]c2=O)N2CCOCC2)cc1` (stereo not given) reads 0% (inactive); that for `O=C(c1cccnc1)N1CCN(Cc2ccc3c(c2)OCO3)CC1`, 0% (inactive); that for `COc1ccc(CN(Cc2nc3ccccc3c(=O)[nH]2)C(=O)NC2CCCCC2)cc1`, 5% (inactive). The result for `CC(=O)N(c1ccc(N(C(C)=O)S(=O)(=O)c2cccs2)cc1)S(=O)(=O)c1cccs1` reads 0% (inactive); that for `CCC(=O)N1CCc2cc(S(=O)(=O)CCC(=O)Nc3ccc(C)c(F)c3)ccc21`, 0% (inactive). As for `CN(C)c1cccc(N=C2C=C(N3CCOCC3)CC(C)(C)C2)c1`, the inhibition is 0% (inactive). The result for `Cc1nc(SCc2ccc(Br)cc2)[nH]c(=O)c1C` reads 0% (inactive). The result for `O=C(O)CC1NC(=O)N(c2ccccc2)C1=O` (stereo not given) reads 0% (inactive). The same measure for `Cn1c(=O)[nH]c(=O)c2c1nc(CN1CCN(c3cccc(Cl)c3)CC1)n2CCc1ccccc1`: 4% (inactive).

As for `Clc1ccc(OCc2nnc(SCCN3CCCCC3)n2Cc2ccco2)cc1`, the inhibition is 0% (inactive). The same measure for `COc1cccc(OCc2nc3ccccc3[nH]2)c1`: 0% (inactive); for `CCN(CC)CCCNS(=O)(=O)c1ccc(OC)cc1`: 3% (inactive). The same measure for `COc1ccc(-c2cc(C(F)(F)F)nc(SCC(=O)NCc3ccco3)n2)cc1OC`: 3% (inactive); for `Cc1ccc(-c2cn3cccnc3n2)cc1NC(=O)c1ccc(Br)o1`: 0% (inactive). Consider `CC1C(=O)C(C)C(c2cccs2)NC1c1cccs1` (stereo not given), for which the inhibition is 0% (inactive).

Take `CCCC(=O)Nc1cccc(NC(=O)CN2CCN(c3ccccc3OC)CC2)c1`: the inhibition is 0% (inactive). The result for `Cc1ccc(-c2nnc(SCC(=O)N3c4ccccc4NC(=O)C3(C)C)n2N)cc1` reads 1% (inactive).

As for `CCCCCC1CC(CC#CCN2CCOCC2)C(=O)O1` (stereo not given), the inhibition was 7% (inactive). The same measure for `CCOC(=O)c1[nH]c(C)c(C(=O)Nc2ccc(C)c(Cl)c2)c1C`: 9% (inactive); for `CC(C)(C)SCCNC(=O)CN1C(=O)c2ccccc2S1(=O)=O`: 0% (inactive); for `Cc1cc(Oc2ccc(Cl)cc2)nc(-c2ccccc2O)n1`: 7% (inactive).

Turning to `CC1(C)C(=O)Nc2ccccc2N1C(=O)COC(=O)Cn1cnc2ccccc2c1=O`, the inhibition was 0% (inactive). The result for `O=C(CN1CCOCC1)Nc1cccc(C(=O)Nc2cccc(C(F)(F)F)c2)c1` reads 2% (inactive); that for `CC1(C)CC(=O)c2c(O)cc(O)cc2O1`, 3% (inactive). On to `Cc1cccc(OCCNC(=O)c2ncn[nH]2)c1`, for which the inhibition was 0% (inactive).
